Source: PubChem BioAssay (National Center for Advancing Translational Sciences (NCATS))
PINK1 expr mod – changes PINK1 expression. AID 624263. PINK1 immunofluorescence, high-content cytometry, 24 h. actives 0.2% (n = 410,000). Potency, µM (titrated, usually from 76.6 µM), for the others: top-dose activation (PINK1 increase), usual class: activators; active = well fitted activation curve with a large enough effect; inconclusive = small, poorly fitted or top-dose-only effect; cell line not stated here; note: % of control where 0% means no effect; nearly all actives have a fitted effect of over 65% in size
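Fluorescence from anti-PINK1 antibody, together with nuclear and cell stains, was scanned on a laser-scanning cytometer. Before staining, stable-line cells were incubated 24 hours with compounds at 5 concentrations; primary antibody 12 h at 10 degrees C.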
KB-3-1 cytotox – kills parental KB-3-1 adenocarcinoma cells; KB-3-1 viability, CellTiter-Glo ATP luminescence, 72 h; Potency, µM (highest dose often 46.1 µM), hits mostly cytotoxic; actives 1.4% (n = 400,000); AID 1347075; note: % is set by controls: 0 for no effect and ±100 for the full control effect; nearly all actives have a fitted effect of over 60% in size
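Parental KB-3-1 adenocarcinoma cells in phenol-red-free DMEM with 10% FBS were pin-treated with compounds at several concentrations, incubated 72 h at 37 °C, and viability read by CellTiter-Glo luminescence; concentration-effect curves were fitted after normalization.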
SW480 rerep – inducers of DNA re-replication in SW480 colon cancer cells; AID 624297; Potency, µM (top dose mostly 46.1 µM), inactives show at the top dose re-replication activation, actives largely listed as activators; SW480 DNA re-replication, Hoechst DNA content imaging, 48 h; actives 1.8% (n = 340,000); note: % of control where 0% means no effect; nearly all actives have a fitted effect of over 55% in size
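250 cells/well; 23 nL cpd via pin tool; 48 hr, 37 C, 5% CO2; Hoechst 40 min; imager read of total nuclear intensity, ex 405/em 500-530 nm.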
KB-V1 MDR tox – KB-V1 MDR subline cytotoxicity; Potency, µM (titrated, usually from 46.1 µM), most hits filed as cytotoxic; AID 1347076; actives 3.4% (n = 400,000); KB-V1 MDR cells viability, CellTiter-Glo, 72 h; note: % is set by controls: 0 for no effect and ±100 for the full control effect; nearly all actives have a fitted effect of over 60% in size
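Potencies derive from concentration-effect curves fitted to normalized luminescence (CellTiter-Glo) of KB-V1 cells treated for 72 h at 37 degrees C in phenol-red-free DMEM containing 10% FBS.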
ALOX12 inh – blocks human arachidonate 12S-lipoxygenase; purified 12hLO, xylenol orange hydroperoxide absorbance; Potency, µM (series often up to 108 µM), for the others: at the highest dose activity change, negative = inhibition, most hits filed as inhibitors; actives 1.1% (n = 580,000); AID 1671190; note: % is set by controls: 0 for no effect and ±100 for the full control effect
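Hydroperoxide product was detected by ferrous iron/xylenol orange as the 573 to 405 nm absorbance ratio. Arachidonic acid at 40 uM (final) was turned over for 30 min at room temperature by 150 nM human 12hLO, pH 7.0 Hepes buffer, after 15 min compound preincubation.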
MCF10A rereplic – inducers of DNA re-replication in MCF 10A breast cells; MCF 10A DNA re-replication, Hoechst nuclear intensity, 48 h; Potency, µM (doses to about 46.1 µM), for inactives: at the highest dose activity, positive = re-replication, actives largely listed as activators; actives 2.9% (n = 350,000); note: % of control where 0% means no effect; nearly all actives have a fitted effect of over 50% in size
Starred values were filed as active, the others as inactive; i = inactive; ? = inconclusive; / = no result given; ! = not active in a repeat; [ ] = dose if it differs, or a comment. Rows were chosen to be rich in hits. Some 5.8% of all compounds tested hit in one or more screens of this group. Unless noted, calls come from the whole dose curve; as a rule, active = well fitted curve in the direction sought with a large enough effect; inconclusive = small, poorly fitted or top-dose-only effect, or another doubt; inactive = no such curve, though single readings can be large; an effect the other way counts as inactive or inconclusive. Potency is the fitted concentration of half-maximal effect.

SMILES	PINK1 expr mod	KB-3-1 cytotox	SW480 rerep	KB-V1 MDR tox	ALOX12 inh	MCF10A rereplic
C=C1CC[C@H](O)C/C1=C/C=C1\CCC[C@]2(C)[C@@H]([C@H](C)CCCC(C)C)CC[C@@H]12	/	/	14.7%	/	/	23.7µM*
CN(C(=O)c1cn(Cc2ccccc2)c2ccccc12)C1CCS(=O)(=O)C1 (configuration not stated)	/	/	/	/	15.7%	/
CC1=CC(O)C(O)C2(C)C1CC1OC(=O)CC3C(C)C(O)C(=O)C2C13CO (configuration not stated)	-1.5%	18.4µM*	?	i	/	0.4%
Oc1ccc2c3c1OC1c4oc5ccccc5c4C[C@@]4(O)[C@@H](C2)N(CC2CC2)CC[C@]314 (some centres not stated)	-0.5%	i	0.92µM*	?	1.7%	4.2%
Cc1c(C(=O)O)cc(-c2ccccc2)n1Cc1ccccc1	-0.4%	i	-3.4%	i	-5.4%	-6.4%
COc1cc2c(cc1OCC1CC1)NC(=O)C21CCN(C(=O)c2cccc(C#N)c2)CC1	/	/	/	/	-5.3%[176 µM]	/
O=C1NC(=O)C(=Cc2ccc(-c3cc(Cl)ccc3[N+](=O)[O-])o2)C(=O)N1	-1.4%	i	-13.7%	?	6.31µM*	-4.5%
O=C(Cc1ccccc1)N1CCC(C(=O)O)(c2ccccc2)CC1	/	/	/	/	3.2%[6.33 µM]	/
COc1ccc(-c2cc([C@H]3CN4CC[C@H]3C[C@@H]4CNC(=O)c3ccc(C)cc3)n(C)n2)cc1	/	/	/	/	-17.7%	/
O=C(Nc1ccc(Cl)cc1)Nc1ccc(Cl)c(Cl)c1	?	?	?	20.6µM*!	-0.3%	?
Cc1noc(C)c1COc1ccc(CC(=O)N2CCN(CC(=O)N3CCCC3)CC2)cc1	/	/	/	/	-10.2%	/
CCOC(=O)[C@]12Cc3cc(Cl)ccc3[C@H]1N(C1CCCCC1)C(=O)c1ccccc12	-1.4%	1.64µM*	/	?	/	/
C[N+]12CCC(CC1)C(OC(=O)C(O)(c1ccccc1)c1ccccc1)C2 (configuration not stated)	5.1%	i	0.2%	i	-1.2%	8.1%
O=C1NCCOCCCN[C@H]2CCCC[C@@H]12	/	/	/	/	10.1%	/
COc1ccccc1CCNCc1cccs1	/	/	/	/	-48.1%	/
CCCCn1c(=O)c(C(=O)NCCc2ccccc2)c(O)c2ccccc21	?	i	-38.7%	i	8.0%	18.4µM*
C=C1C(=O)OC2CC3(C)OC3CCC(C)=CC(OC(C)=O)C12 (configuration not stated)	-2.6%	?	3.7%	i	-7.1%	5.17µM*
O=C1NC(=O)C(=Cc2ccc(-c3ccccc3[N+](=O)[O-])o2)C(=O)N1	-1.5%	i	?	i	?	?
Cc1nc(-c2ccccc2)cc([C@H]2CN3CC[C@H]2C[C@@H]3CNS(=O)(=O)Cc2ccccc2)n1	/	/	/	/	69.0%	/
COc1ccc(CN2CCN(C(=O)Cc3ccccc3)CC2)cc1OC	-0.5%	i	/	i	?	/
CCOC(=O)c1c(N)n(CCN2CCCCC2)c2nc3ccccc3nc12	/	i	19.5%	i	?	?
CN(C)c1ccc(-[n+]2c(-c3ccccc3)cc(-c3ccccc3)cc2-c2ccccc2)cc1	?	0.651µM*	?	20.6µM*	-21.4%	?
